This is a sample that favours compounds with a hit; in the whole collection about 4.7% have one here.
ALR inh – blocks human ALR sulfhydryl oxidase activity | P55789 | purified ALR, DTT oxidation, H2O2 HRP-luminol luminescence | inhibition, % (no concentration beside the values) | 290,000 compounds, 3.8% hits | AID 485317;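 active means mean replicate inhibition above about 79%, with every replicate also reaching it, limit read from the data; inconclusive means only one of the two criteria met; inactive means mean below limit and not every replicate reaching it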
Target sequence (P55789 whole entry, looked up): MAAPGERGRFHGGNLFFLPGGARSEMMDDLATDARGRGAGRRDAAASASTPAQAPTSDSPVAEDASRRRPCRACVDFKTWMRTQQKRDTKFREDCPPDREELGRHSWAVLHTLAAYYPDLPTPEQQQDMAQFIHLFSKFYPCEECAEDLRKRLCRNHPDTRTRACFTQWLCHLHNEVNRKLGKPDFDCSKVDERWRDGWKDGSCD
PABP polyA inh – blocks human PABP binding to poly(A) RNA | P11940 | fluorescence polarization | inhibition, % at 35 µM | 290,000 compounds, 1% hits | AID 2014;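 further: calls also rest on retests at 20 µM and on dose response follow-up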
eIF4H inh – inhibitors of RNA binding by human eIF4H. inhibition, % at 35 µM. Q15056. eIF4H fluorescence polarization binding assay. 290,000 compounds, 0.94% hits;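 further: calls also rest on retests at 20 µM and on dose response follow-up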
Efflux pump inh – antifungal efflux pump inhibition, Nile Red retention. S. cerevisiae Candida pump triplex. inhibition, % at 10 µM. 330,000 compounds, 0.44% hits. AID 485275;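 active means plate passing quality check with inhibition over a set limit, or well fluorescence over plate mean plus 4 SD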;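 further: Nile Red retained in pooled yeast measured as flow cytometry median fluorescence; 0% = buffer negative control and 100% = Enniatin B positive control; higher means more Nile Red kept so more efflux inhibition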
MLLE-PAM2 inh – blocks PAM2 peptide binding to the PABP1 MLLE domain | AID 588489 | 360,000 compounds, 0.36% hits | GST-MLLE / FITC-PAM2 fluorescence polarization | inhibition, % at 20 µM; in the data active means inhibition above about 35%, passing the limit was not always enough;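 further: plate controls were DMSO wells with GST-MLLE for no effect and wells lacking GST-MLLE protein for full effect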
SUMO HTRF inh – inhibitors of human SUMOylation (UBC9). 290,000 compounds, 0.36% hits. inhibition, % at 35 µM. HTRF SUMOylation assay, SAE1/SAE2 + UBC9, in vitro. P63279; in the data active means inhibition above about 50%, passing the limit was not always enough; inconclusive means no clear call, values can overlap the other calls
* marks the source's active call; other numbers are inactive results; ? = inconclusive; . = no result shown. Unless noted, how the calls were made is not given here.

SMILES	ALR inh	PABP polyA inh	eIF4H inh	Efflux pump inh	MLLE-PAM2 inh	SUMO HTRF inh
O=S(=O)(O)c1ccc(N2N=C(c3ccccc3)CC2c2ccccc2)cc1 (stereo not given)	99*	-2	12	0	8	?
COc1ccc(CNc2cc(C)ccc2C)c(OC)c1OC	98*	17	-2	0	7	-7
CC(C)Cc1c(O)nc(SCC(=O)Nc2ccc3c(c2)CCC3)[nH]c1=O	99*	2	-1	0	16	-7
COc1ccc(NCC(=O)NN=C2CCS(=O)(=O)c3ccc(F)cc32)cc1	30	.	.	0	3	.
CCCCNC(=O)CSc1nc(O)c(Cc2ccc(OC)cc2)c(=O)[nH]1	.	7	-9	0	0	35
Nc1cc(S(=O)(=O)N2CCOCC2)ccc1N1CCCCC1	98*	.	.	0	29	.
O=C(NNc1ccnc2cc(Cl)ccc12)C1CCCCC1	-14	-7	7	1	-26	14
CC(=O)N1CCN=C1SCc1ccc(C)cc1	95*	22	12	0	-8	-13
COc1ccc(NC2c3ncccc3C(=O)N2Cc2cccs2)cc1 (stereo not given)	96*	-2	2	0	9	12
COc1cc(NC(=O)CCc2c(C)noc2C)c(Cl)cc1C(=O)O	-1	.	.	0	-6	.
Cc1[nH]nc(Nc2ccc(O)cc2)c1[N+](=O)[O-]	99*	-7	0	0	5	8
COc1ccc(NC(=O)CSCC(=O)NCCc2ccccn2)cc1	98*	7	-1	0	12	-12
O[C@@H]1CN(Cc2cccs2)[C@@H](c2ccc(Cl)cc2)C[C@H]1n1cc(C2CC2)nn1	.	.	.	.	-7	.
O=C(NCc1ccccc1)c1cccc(COc2ccccc2Cl)c1	-2	8	-1	0	5	-29
CCOc1ccc(N2C(=O)CNC2=S)cc1	91*	?	?	0	-14	11
Cc1ccccc1S(=O)(=O)N1C[C@H]2[C@H]3C(=O)N(c4ccccc4)C(=O)[C@H]3CC(=O)[C@H]2[C@@H]1c1ccc(Cl)cc1	.	.	.	.	2	.
O=C(CCN1C(=O)/C(=C/c2ccc(Cl)cc2)SC1=S)NCCCn1ccnc1	-5	-3	16	0	29	11
COc1ccc(OCc2nnc(SCC(=O)Nc3cccc(C(C)=O)c3)o2)cc1	99*	.	.	0	-18	.
CC(=O)Nc1cccc(-c2nc3ccccc3s2)c1	-12	-2	-6	0	-10	2
CCOCCn1c(N2CCCC2)nc2c1c(=O)[nH]c(=O)n2C	9	10	-1	0	-3	13
Cc1noc(C)c1NC(=O)N(C)C[C@H]1Oc2c(NC(=O)C3CC3)cccc2C(=O)N([C@H](C)CO)C[C@@H]1C	-8	.	.	0	8	.
O=C(COC(=O)CSc1ccc(Cl)cc1)NCCc1ccccc1	.	.	.	.	16	.
Cc1cc(C)n(-c2ncc3c(n2)N(CCO)CCOC3=O)n1	-9	-5	-4	1	16	20
C/C(=N\NC(=O)Cc1ccc(Cl)cc1)c1ccc(F)cc1	-16	-2	-3	0	-8	10
CCOC(=O)c1ccc(N2C(=O)CC(Sc3ncccn3)C2=O)cc1 (stereo not given)	2	1	-2	0	41*	8
SMILES	ALR inh	PABP polyA inh	eIF4H inh	Efflux pump inh	MLLE-PAM2 inh	SUMO HTRF inh
CN(CC(=O)NC(=O)NCc1ccco1)Cc1nc2ccccc2c(=O)[nH]1	.	41*	69*	0	8	27
C/C=C/C(=O)N1CC2(CC(c3cccc(NC(=O)CC)c3)=NO2)C[C@H]1C(N)=O (stereo not given in full)	-13	2	-9	0	-7	1
O=[N+]([O-])c1cccc(CN2CCN(c3cccc4[nH]ccc34)CC2)c1	99*	14	-6	0	-5	11
O=C(/C=C/c1ccco1)Nc1scc(-c2ccccc2)c1C(=O)O	4	67*	79*	0	1	12
CCCC[n+]1ccn(-c2nc3ccccc3nc2[N-]S(=O)(=O)c2cccs2)c1	7	-5	-8	0	-13	12
O=C(Oc1ccc[nH]c1=O)c1cc([N+](=O)[O-])cc([N+](=O)[O-])c1	-20	30*	50	0	-5	98*
Cc1ccc(CN2CCN(/N=C/C(Br)=C\c3ccccc3)CC2)cc1	-2	10	2	0	0	-1
O=C(Cc1cccs1)N/N=C\c1ccc(O)cc1	98*	0	8	0	-6	5
Nc1nnc(CSCc2ccccc2Cl)s1	-16	-7	7	0	-16	7
COc1ccccc1C(=O)NC1CCSc2ccccc21 (stereo not given)	-13	0	-3	0	-4	1
COC1=CC(=O)[C@@]2([C@@H]1O)[C@@H](Cl)C[C@]13C(OC)=C(OC)C(=O)C[C@]21CCN3C	-2	.	.	0	-2	.
Cc1cccc(NC(=O)CCc2nnc3ccc(NCc4ccco4)nn23)n1	4	32	80*	0	4	-1
O=C(CN1CCN(c2ccc(O)cc2)CC1)Nc1cc(S(=O)(=O)N2CCCCC2)ccc1Cl	45	-6	-15	0	1	-2
CCOC(=O)C1CCN(C(=O)C2CC(=O)N(c3ccc4c(c3)OCCO4)C2)CC1 (stereo not given)	-12	60*	19	0	-2	-1
OC(CNCCc1ccc(C(F)(F)F)cc1)COC(c1ccccc1)c1ccccc1 (stereo not given)	-6	-13	-3	0	3	-35
O=C1OCC(CO)(CO)N=C1NNc1cc(Cl)ccc1Cl	99*	12	1	0	1	0
COc1cc(/C=C/C(=O)OCC(=O)Nc2c(C)n(C)n(-c3ccccc3)c2=O)ccc1O	99*	4	-3	0	-2	11
COc1cc(NCCC(=O)c2cccs2)c(OC)cc1Cl	100*	-10	0	0	-6	3
CCOC(=O)c1ccc(N2C(=O)CC(NNC(=O)c3ccc(Br)s3)C2=O)cc1 (stereo not given)	2	-2	2	0	28	11
CC(C)c1ccc(NC2CCCN(C(=O)c3n[nH]c4c3CCC4)C2)cc1 (stereo not given)	99*	-5	-6	0	-3	-16
CC(=O)N1CCN=C1SCc1cccc(C)c1	96*	-8	-3	0	-5	3
COC(=O)c1ccccc1-c1ccc(/C=N/NC(=O)c2cc3ccccc3o2)o1	1	-4	0	0	-3	-2
COc1cccc(OC)c1C(=O)Nc1ccccc1Sc1ccccc1	37	.	.	0	-3	.
CCOc1ccc(N(CC(=O)Nc2ccc(OC)cc2)C2=NC3CS(=O)(=O)CC3S2)cc1 (stereo not given)	99*	-11	-24	0	-10	9
COc1ccc(NC(=O)c2ccccc2NC(=O)c2ccco2)c(OC)c1	0	-3	1	0	-8	-10
Nc1cc([N+](=O)[O-])ccc1Nc1ccc(O)cc1	99*	8	9	0	13	0
CC[C@H](C)[C@@H](C(=O)NCCCCCCCCCCC(=O)N1CCNCC1)n1cc(CCCCCN)nn1	-29	.	.	0	10	.
COCCn1c(=NC(=O)CSCC(=O)Nc2cc(C)on2)sc2cc(C(=O)OC)ccc21	92*	9	3	0	25	8

Screening data (PubChem BioAssay)
